High-throughput results from PubChem BioAssay.
The list is not random: actives were taken first. Their share in the collection is about 1.5%.
Tb PGK inh – T. brucei PGK inhibition; P07378; PGK/GAPDH coupled, Kinase-Glo luminescence, 60 min; Potency, µM (series often up to 57.5 µM), for the others: at the top dose activity change, negative = inhibition, usual class: inhibitors; 380,000 compounds, 0.043% hits; note: potency is the fitted concentration of half-maximal effect; % is set by controls: 0 for no effect and ±100 for the full control effect; nearly all actives have a fitted effect of over 60% in size
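Recombinant glycosomal PGK reaction used 1,3-bisphosphoglycerate generated in-well by GAPDH (100nM final) in 100mM TEA pH 7.6, 5mM MgCl2, 0.01% Tween-20. After 60 minutes at room temperature, ATP was read by Kinase-Glo Plus luminescence end-point.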
PI5P4Ka inh – inhibitors of human PI5P4K alpha; max response, %; PI5P4Kalpha enzyme, ADP-Glo luminescence, 60 min; active compounds read low; 330,000 compounds, 1.2% hits; P48426; active = max response of -50% or lower; inconclusive = between -30% and -50%; inactive = -30% or higher; note: value at the top dose of about 77 µM; % is set by controls: 0 for no effect and ±100 for the full control effect
Target sequence (P48426 whole entry, looked up): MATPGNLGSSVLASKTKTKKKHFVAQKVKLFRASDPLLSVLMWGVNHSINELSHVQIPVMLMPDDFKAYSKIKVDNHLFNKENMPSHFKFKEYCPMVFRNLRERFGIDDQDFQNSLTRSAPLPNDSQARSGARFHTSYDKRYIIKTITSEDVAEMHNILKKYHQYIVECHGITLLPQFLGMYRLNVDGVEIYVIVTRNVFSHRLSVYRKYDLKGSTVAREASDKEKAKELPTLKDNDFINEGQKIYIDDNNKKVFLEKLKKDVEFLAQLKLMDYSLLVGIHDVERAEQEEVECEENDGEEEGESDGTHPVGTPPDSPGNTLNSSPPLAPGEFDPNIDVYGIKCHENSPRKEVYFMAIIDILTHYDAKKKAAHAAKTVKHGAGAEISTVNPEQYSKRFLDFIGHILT
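ADP-Glo luminescence end-point after a 60 min room-temperature kinase reaction. PI5P4Kalpha and substrate in HEPES pH 7.4 buffer with EGTA, 0.1% CHAPS and 5% DMSO; ATP at 5 microM final.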
WRN helicase inh – WRN helicase (human) inhibition | Q14191 | WRN helicase unwinding, fluorescent forked duplex, kinetic | Potency, µM (doses to about 114 µM), without a hit: top-dose activity change, negative = inhibition, hits mostly inhibitors | 360,000 compounds, 0.46% hits; note: potency is the fitted concentration of half-maximal effect; % is set by controls: 0 for no effect and ±100 for the full control effect; nearly all actives have a fitted effect of over 55% in size
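Kinetic red-fluorescence monitoring (525/598 nm) tracks WRN helicase activity after 100 nM fluorophore-quencher forked duplex and 2 mM ATP are added to 20 nM enzyme pretreated 15 min at room temperature with compound.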
FEN1 inh – human FEN1 inhibition | P39748 | Recombinant FEN1 flap cleavage, fluorescence, 15 min | Potency, µM (doses to about 114 µM), for inactives: at the highest dose activity change, negative = inhibition, actives largely listed as inhibitors | 390,000 compounds, 0.35% hits | AID 588795; note: potency is the fitted concentration of half-maximal effect; % is set by controls: 0 for no effect and ±100 for the full control effect; nearly all actives have a fitted effect of over 65% in size
Target sequence (P39748 whole entry, looked up): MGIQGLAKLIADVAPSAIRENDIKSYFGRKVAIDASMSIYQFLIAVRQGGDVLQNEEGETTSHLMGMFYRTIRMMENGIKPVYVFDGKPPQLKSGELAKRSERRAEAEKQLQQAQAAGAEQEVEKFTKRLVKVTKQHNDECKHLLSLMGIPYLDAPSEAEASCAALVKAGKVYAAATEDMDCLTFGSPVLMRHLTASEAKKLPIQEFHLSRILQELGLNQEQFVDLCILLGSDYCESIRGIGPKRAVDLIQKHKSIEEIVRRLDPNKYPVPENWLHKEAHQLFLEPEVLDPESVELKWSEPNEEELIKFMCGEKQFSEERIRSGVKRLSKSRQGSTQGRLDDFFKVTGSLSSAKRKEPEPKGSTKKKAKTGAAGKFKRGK
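FEN1 at 10 nM preincubated with compounds 15 min at room temperature, then flap DNA substrate added at 50 nM final. Signal read at 0 and 15 min; concentration-response fitted with four-parameter Hill equation.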
Tb PFK inh-1 – blocks T. brucei phosphofructokinase; O15648; T. brucei PFK, ADP-Glo luminescence; Potency, µM (series often up to 57.5 µM), inactives show at the highest dose activity, negative = inhibition, most hits filed as inhibitors; 330,000 compounds, 0.17% hits; AID 485367;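 note: potency is the fitted concentration of half-maximal effect; 0% = uninhibited 1x PFK enzyme wells and -100% = no-enzyme wells; nearly all actives have a fitted effect of over 60% in size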
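PFK 1.25 nM, F6P 0.5 mM, ATP 0.1 mM, 0.1 M TEA pH 8.0, 5 mM MgCl2, 0.01% Tween20, 0.1% BSA; 45 min RT. ADP-Glo readout. qHTS titration up to 57 uM; curves fitted, compounds curve-classed.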
TDP1 block – blocks human tyrosyl-DNA phosphodiesterase 1 | Q9NUW8 | recombinant TDP1, AlphaScreen DNA substrate cleavage | Potency, µM (series often up to 130 µM), without a hit: at the highest dose activity change, negative = inhibition, actives largely listed as inhibitors | 350,000 compounds, 0.28% hits | AID 485290; note: potency is the fitted concentration of half-maximal effect; % is set by controls: 0 for no effect and ±100 for the full control effect; nearly all actives have a fitted effect of over 40% in size
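Signal: AlphaScreen proximity between streptavidin donor and anti-FITC acceptor beads on intact substrate. Reaction: Tdp1 1 nM, substrate 15 nM final, 5 min RT after 15 min compound preincubation.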
Tb PFK KinaseGlo – orthogonal confirmation of T. brucei phosphofructokinase inhibitors; shares compounds with Tb PFK inh-1; Tb PFK enzyme, ATP depletion, Kinase-Glo Plus luminescence; Potency, µM (series often up to 57.5 µM), without a hit: at the top dose inhibition; 1,100 compounds, 47% hits; AID 504636; calls by dose curve; note: potency is the fitted concentration of half-maximal effect; nearly all actives have a fitted effect of over 60% in size
Tb PFK inh-2 – validation of T. brucei phosphofructokinase inhibitors; shares compounds with Tb PFK inh-1; purified T. brucei PFK, ADP-Glo luminescence, 45 min; Potency, µM (top dose mostly 57.5 µM), for inactives: top-dose activity change, negative = inhibition, usual class: inhibitors; 1,100 compounds, 41% hits;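 note: potency is the fitted concentration of half-maximal effect; plate controls were full PFK enzyme control for no effect and no enzyme control for full effect; nearly all actives have a fitted effect of over 60% in size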
The depositor's hits bear a star; ! = not active in a repeat; [ ] = dose if it differs, or a comment. Unless noted, calls come from the whole dose curve; as a rule, active = well fitted curve in the direction sought with a large enough effect; inconclusive = small, poorly fitted or top-dose-only effect, or another doubt; inactive = no such curve, though single readings can be large; an effect the other way counts as inactive or inconclusive.

`COC(=O)COc1ccc(C[C@@H](C)NC[C@H](O)c2cccc(Cl)c2)cc1` gave TDP1 block 8%.
N#Cc1sc(NCc2cccc(Cl)c2)nc1Cl was read as Tb PGK inh 1%, PI5P4Ka inh 12, WRN helicase inh -16%, FEN1 inh inconclusive, Tb PFK inh-1 inconclusive, Tb PFK KinaseGlo 19µM* and Tb PFK inh-2 30µM*.
Screening OCCNC(=S)Nc1ccc(Cl)c(Cl)c1 returned Tb PGK inh -9%, PI5P4Ka inh -1, WRN helicase inh 9%, FEN1 inh 1%, Tb PFK inh-1 inconclusive, TDP1 block -4%, Tb PFK KinaseGlo inconclusive and Tb PFK inh-2 inconclusive.
C[C@]12CC[C@@H]3c4ccc(O)c(O)c4CC[C@H]3[C@@H]1CC[C@@H]2O was read as Tb PGK inh -9%, PI5P4Ka inh -74*, WRN helicase inh 0%, FEN1 inh inconclusive, Tb PFK inh-1 13µM*, TDP1 block 9%, Tb PFK KinaseGlo 7.6µM* and Tb PFK inh-2 13µM*.
Screening O=C(Cn1ncc2c3ccccc3n(Cc3ccc(F)cc3)c2c1=O)N1CCC2(CC1)OCCO2 returned Tb PGK inh 6%, PI5P4Ka inh 1, WRN helicase inh -2%, FEN1 inh 1%, Tb PFK inh-1 -1% and TDP1 block 5%.
`CCc1nn2c(N)c(/C=C3\C=Nc4ccccc43)c(=O)nc2s1` gave Tb PGK inh -11%, PI5P4Ka inh 0, WRN helicase inh -19%, FEN1 inh -8%, Tb PFK inh-1 inconclusive, Tb PFK KinaseGlo -26% and Tb PFK inh-2 inconclusive.
Cc1nnc(SCc2ccc(Cl)c(Cl)c2)s1 was read as Tb PGK inh 15%, PI5P4Ka inh -7, WRN helicase inh -12%, FEN1 inh -7%, Tb PFK inh-1 24µM*, TDP1 block 0%, Tb PFK KinaseGlo 11µM* and Tb PFK inh-2 13µM*.
For Cc1ccn(-c2cc(O)c(-n3ccc(C)n3)cc2O)n1 the results were Tb PGK inh 5%, PI5P4Ka inh -4, WRN helicase inh -9%, FEN1 inh -2%, Tb PFK inh-1 inconclusive, TDP1 block 2%, Tb PFK KinaseGlo -14% and Tb PFK inh-2 inconclusive.
For CN1CCN(c2ccc([N+](=O)[O-])c(Sc3ccccn3)c2)CC1 the results were Tb PGK inh -5%, PI5P4Ka inh 3, WRN helicase inh -3%, FEN1 inh 10%, Tb PFK inh-1 0% and TDP1 block 0%.
CN(C)c1ccc(NC(=S)c2ccc3ccccc3n2)cc1 was read as Tb PGK inh -2%, PI5P4Ka inh -1, WRN helicase inh 5%, FEN1 inh 5%, Tb PFK inh-1 inconclusive, TDP1 block 12%, Tb PFK KinaseGlo 9.5µM* and Tb PFK inh-2 9.5µM*.
`CC[n+]1c(C)sc2cc(C)ccc21` gave Tb PGK inh -8%, PI5P4Ka inh -5, WRN helicase inh 5%, FEN1 inh 6%, Tb PFK inh-1 inconclusive, TDP1 block -2%, Tb PFK KinaseGlo -6% and Tb PFK inh-2 -1%.
`CCC1/C=C/C=CCC(C)C(O)[C@@](C)(O)C(=O)C(C)C(O)C(C)C(=O)C(C)C(O)C(C)C=CC(=O)O[C@H]2C(C)C(CC1)O[C@]1(CCC(C)C(CC(C)O)O1)C2C` (some centres undefined) gave TDP1 block 16%[56.1 µM].
For O=S(=O)(Nc1ccccc1)c1cccc2nsnc12 the results were Tb PGK inh -10%, PI5P4Ka inh inconclusive, WRN helicase inh 2%[11.6 µM], FEN1 inh 10%, Tb PFK inh-1 inconclusive, Tb PFK KinaseGlo inconclusive and Tb PFK inh-2 inconclusive.
Screening CC[C@H](C)[C@H](NC(=O)[C@@H](N)Cc1ccc(O)cc1)C(=O)NCC(=O)N[C@@H](CO)C(=O)N[C@@H](CCCN=C(N)N)C(N)=O returned TDP1 block 6%.
CCOc1ccc(C=NNc2ccc(S(=O)(=O)Nc3ccccc3C(=O)O)cc2[N+](=O)[O-])cc1OC was read as Tb PGK inh inconclusive, PI5P4Ka inh -74*, WRN helicase inh inconclusive, FEN1 inh 79µM*, Tb PFK inh-1 inconclusive, Tb PFK KinaseGlo 6µM* and Tb PFK inh-2 3µM*.
Screening C[C@H](N)Cc1cnc[nH]1 returned TDP1 block 9%.
`Cc1cc(CSc2ccccc2)ccc1NC(=O)COc1ccccc1` gave Tb PGK inh -3%, PI5P4Ka inh 0, WRN helicase inh -8%, FEN1 inh -12%, Tb PFK inh-1 inconclusive, TDP1 block -8%, Tb PFK KinaseGlo inconclusive and Tb PFK inh-2 inconclusive.
N#Cc1c(Oc2cccc(OS(=O)(=O)CCCC(F)(F)F)c2)cccc1C(F)(F)F was read as TDP1 block -1%.
Screening Cc1ccc(OCCn2cccc2/C=C2/C(=O)NC(=O)N(Cc3ccco3)C2=O)cc1 returned Tb PGK inh -15%, PI5P4Ka inh inconclusive, WRN helicase inh inconclusive, FEN1 inh inconclusive, Tb PFK inh-1 14% and TDP1 block 3%.
`O=C1NC(=O)c2c1c1c3ccccc3n3c1c1c2c2ccccc2n1C1CCC3O1` gave TDP1 block 0%.
For COc1cccc(OCCc2c(C)n[nH]c2C)c1 the results were Tb PGK inh -2%, WRN helicase inh -13%, FEN1 inh -7%, Tb PFK inh-1 27µM*, TDP1 block 4%, Tb PFK KinaseGlo inconclusive and Tb PFK inh-2 inconclusive.
Screening C[C@]12CC[C@H](O)C[C@H]1CCC1C2CC[C@]2(C)[C@@H](c3ccc(=O)oc3)C[C@H]3O[C@]132 (some centres undefined) returned FEN1 inh -8%.
`COc1cccc(C(=O)NNC(=O)Cc2ccc([N+](=O)[O-])cc2)c1` gave Tb PGK inh -1%, PI5P4Ka inh 1, WRN helicase inh -17%[57.1 µM], FEN1 inh -2%, Tb PFK inh-1 inconclusive, TDP1 block 1%, Tb PFK KinaseGlo inconclusive and Tb PFK inh-2 inconclusive.
CN(C)c1ccccc1 was read as Tb PGK inh -7%, PI5P4Ka inh 1, WRN helicase inh -16% and TDP1 block 7%.
O=c1c2ccccc2sn1-c1cc(S(=O)(=O)N2CCOCC2)ccc1N1CCOCC1 was read as Tb PGK inh 5%, WRN helicase inh inconclusive, FEN1 inh 32µM*!, Tb PFK inh-1 13µM*, TDP1 block -1%, Tb PFK KinaseGlo inconclusive and Tb PFK inh-2 21µM*.
CCOC(=O)c1[nH]c(C)c(/C(O)=C2\C(=O)C(=O)N(CCCn3ccnc3)C2c2ccncc2)c1C (centres undefined) was read as Tb PGK inh -5%, PI5P4Ka inh -3, WRN helicase inh -3%, FEN1 inh 1%, Tb PFK inh-1 24µM*, TDP1 block -3%, Tb PFK KinaseGlo 12µM* and Tb PFK inh-2 27µM*.
